CYP2C19 inhib: blocks human cytochrome P450 2C19; P33261; CYP2C19 Supersomes, luciferin-H EGE luminescence, 30 min; inhibition, % at 5 µM; actives 21% (n = 96,000); AID 778;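 active = CYP2C19 inhibition above a set limit at 5 µM in the primary screen, cut at about 50% in these data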;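 note: plate controls were negative control wells for no effect and 2.5 mM tranylcypromine positive control for full effect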
CYP2C9 inh: blocks human cytochrome P450 2C9 | P11712 | CYP2C9 Supersomes, luciferin-H conversion, luminescence | inhibition, % at 5 µM | actives 20% (n = 96,000) | AID 777;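 active = blocking of liver enzyme CYP2C9 beyond about 50% at 5 µM, limit read from the data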
CYP2C9 activ: increases human cytochrome P450 2C9 activity | recombinant CYP2C9, luciferin-H conversion, luminescence; stronger effect = higher value; factor 1 = untreated enzyme, 0 = blocked | activation factor at 5 µM | actives 1.4% (n = 96,000) | AID 1024;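 active = activation factor of 2 or more for CYP2C9 at a 5 µM dose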;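 note: 0 = sulfaphenazole-blocked wells and 1 = vehicle-only wells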
PLAP act: activates human placental alkaline phosphatase. P05187. purified PLAP enzyme, luminescent substrate read-out; stronger effect = higher value. activation fold at 20 µM. actives 1.2% (n = 96,000); in the data active = activation fold above about 2
Target sequence (P05187 whole entry, looked up): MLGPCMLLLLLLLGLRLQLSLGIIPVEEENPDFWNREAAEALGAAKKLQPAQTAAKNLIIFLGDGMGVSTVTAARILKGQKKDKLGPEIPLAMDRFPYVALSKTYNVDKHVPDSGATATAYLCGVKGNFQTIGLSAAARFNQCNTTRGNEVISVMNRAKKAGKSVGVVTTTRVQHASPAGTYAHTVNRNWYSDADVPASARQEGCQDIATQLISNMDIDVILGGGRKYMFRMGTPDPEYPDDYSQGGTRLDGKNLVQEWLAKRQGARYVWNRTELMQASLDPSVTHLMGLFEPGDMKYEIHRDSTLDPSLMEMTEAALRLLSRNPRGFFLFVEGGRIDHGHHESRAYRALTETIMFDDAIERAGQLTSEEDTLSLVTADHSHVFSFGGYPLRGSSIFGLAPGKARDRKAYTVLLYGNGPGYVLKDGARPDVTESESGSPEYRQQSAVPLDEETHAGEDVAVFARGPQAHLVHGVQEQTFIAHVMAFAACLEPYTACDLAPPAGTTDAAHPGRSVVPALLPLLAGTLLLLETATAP
CYP2C19 activ: activators of human cytochrome P450 2C19; P33261; recombinant CYP2C19, luciferin-H EGE luminescence; stronger effect = higher value; 0 = fully inhibited enzyme, 1 = untreated enzyme; activation factor at 5 µM; 96,000 tested, under 10 active;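 active = activation factor of at least 2 at 5 µM in the primary screen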;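 note: 0 = wells with 2.5 mM tranylcypromine and 1 = vehicle-only wells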
Active calls of the source: *. An excerpt weighted towards active compounds, which were near 31% of everything screened.

SMILES	CYP2C19 inhib	CYP2C9 inh	CYP2C9 activ	PLAP act	CYP2C19 activ
CCCc1cc(=O)oc2cc(C)cc(OCc3nn[nH]n3)c12	8	34	0.7	1	0.9
CC(C)C(=O)Nc1ccc(NC(=O)c2cccc(F)c2)cn1	2	-2	1	0.8	1
CCOC(=O)c1ccc(NC(=O)COc2ccccc2OC)cc1	32	11	0.9	1	0.7
Cc1ccc(C(=O)CN(C(=O)c2ccc(Cl)cc2)N2C(=O)c3ccccc3C2=O)cc1	10	43	0.6	1	0.9
CC(NC(=O)c1ccc(CS(=O)(=O)c2cccc(C(F)(F)F)c2)o1)c1ccc2c(c1)OCCO2 (configuration not stated)	64*	62*	0.4	1.3	0.4
Cc1ccc(CNC(=O)C2CCCN(S(=O)(=O)c3c(C)n[nH]c3C)C2)cc1 (configuration not stated)	71*	15	0.8	2.3*	0.3
O=C(CSc1nnc2c(Cl)cc(Cl)cn12)NC1CCS(=O)(=O)C1 (configuration not stated)	8	26	0.7	1.1	0.9
Fc1cccc(-c2cc3nc4c(c(N5CCC6(CC5)OCCO6)n3n2)CCCC4)c1	26	74*	0.3	1.5	0.7
Cc1ccc2c(c1)nnn2C1CCN(CC(=O)Nc2ccc3c(c2)OCCO3)CC1	27	50*	0.5	1.5	0.7
CC(C)(C)OC(=O)NCCc1nnc(SCC(=O)c2ccc(Cl)cc2)o1	77*	70*	0.3	1	0.2
Cc1ccc(S(=O)(=O)c2nc(-c3cccs3)oc2SCC(N)=O)cc1	27	27	0.7	1.1	0.7
COc1ccccc1NS(=O)(=O)c1cccc(C(=O)OCC(=O)Nc2cc(C)on2)c1	40	38	0.6	1	0.6
COc1ccc(N(CC(=O)NCc2cccs2)S(=O)(=O)c2cccnc2)cc1	84*	64*	0.4	1.3	0.2
CSc1cccc(NC(=O)CN(C2CCCCC2)S(C)(=O)=O)c1	59*	71*	0.3	1.3	0.4
O=C(CN1CCC(C(=O)c2ccc(Cl)cc2)CC1)Nc1ccc2c(c1)OCCO2	29	58*	0.4	1.8	0.7
CC1=Nn2c(nc(-c3ccccc3)c2-c2ccccc2)NC(=O)C1Br (configuration not stated)	11	-5	1	1.9	0.9
CSc1nncc(=O)[nH]1	-9	-13	1.1	0.8	1.1
COc1ccccc1NC(=O)c1sc2ncn(Cc3ccccc3C)c(=O)c2c1C	34	-50	1.5	1	0.7
O=C(C1CC1)N1CCc2cc(S(=O)(=O)NCCC3=CCCCC3)ccc21	48	-13	1.1	1.2	0.5
COc1cc2c(=O)n(CC3CCCO3)c(=O)n(CC(=O)Nc3cccc(Cl)c3)c2cc1OC (configuration not stated)	63*	85*	0.2	1.7	0.4
COc1ccc(Cl)cc1N1C(=O)CC(N2CCc3ccccc32)C1=O (configuration not stated)	91*	33	0.7	1.2	0.1
Cn1nnnc1Sc1ncnc2scc(-c3ccccc3)c12	46	66*	0.3	0.9	0.5
Clc1cccc(Cl)c1COc1ccccn1	52*	37	0.6	0.9	0.5
Cc1cc(C)n2nnnc2c1C#N	-22	-30	1.3	0.9	1.2
CC(C)OCCCNC(=O)C1CCN(S(=O)(=O)N2CCCCC2)CC1	-1	-3	1	1	1
SMILES	CYP2C19 inhib	CYP2C9 inh	CYP2C9 activ	PLAP act	CYP2C19 activ
NS(=O)(=O)c1ccc(NC(=O)COC(=O)CSc2n[nH]c(-c3ccccc3)n2)cc1	13	26	0.7	1.2	0.9
COc1ccc(CCNC(=O)CSc2nnc(-c3ccc(F)cc3)o2)cc1OC	46	63*	0.4	1.1	0.5
O=C(NCc1cc(C(F)(F)F)cc(C(F)(F)F)c1)C1CC(c2cccc([N+](=O)[O-])c2)=NO1 (configuration not stated)	-4	-22	1.2	1.1	1
COc1cccc(CNCc2ccccn2)c1OC	74*	20	0.8	1	0.3
c1ccc2c(Oc3ccc4c(c3)OCO4)nncc2c1	62*	5	0.9	1	0.4
CCOC(=O)CON1C(=O)c2ccccc2C1=O	6	19	0.8	1.3	0.9
CCn1c(SCC(=O)Nc2cc(C)on2)nnc1-c1cccs1	83*	31	0.7	0.8	0.2
O=C(O)CSc1nnnn1-c1ccc2c(c1)OCCO2	-18	4	1	1	1.2
CCOC(=O)c1cccc(NC(=O)CSc2nnc(-c3cccnc3)n2CC)c1	53*	64*	0.4	1.3	0.5
O=C(C1CCCN(S(=O)(=O)c2cccs2)C1)N1CCC(N2CCCCC2)CC1 (configuration not stated)	-11	8	0.9	1.5	1.1
Cc1ccc(CN2CCN(CC(=O)NCc3ccc(Cl)cc3)C2=O)cc1	36	35	0.7	0.9	0.6
COCCNC(=O)CSCc1nc(-c2ccc(SC)cc2)oc1C	-2	-5	1	1.2	1
CC(=O)c1cc2c(cc1NC(=O)C1CC=CCC1C(=O)O)OCO2 (configuration not stated)	-1	74*	0.3	0.9	1
Cc1cc(C)c2oc(-c3ccc(Cl)c(NC(=O)c4ccc(C#N)cc4F)c3)nc2c1	12	21	0.8	1.1	0.9
COc1cc(NC(=O)C2CCN(S(=O)(=O)c3cccnc3)CC2)cc(OC)c1OC	-6	8	0.9	1.1	1.1
CC(=O)O/N=C/c1c(N2CCOCC2)n(C)c2ccccc12	33	27	0.7	1.1	0.7
CCOc1ccc(S(=O)(=O)Nc2cccc(OC)c2)cc1	69*	56*	0.4	1.1	0.3
O=S(=O)(/C=C/c1ccccc1)c1ccccc1	91*	-306	4.1*	1.1	0.1
COc1ccc(-c2cc(C3CCN(c4cc(Cl)nc(N)n4)CC3)[nH]n2)cc1	59*	24	0.8	1.3	0.4
COc1cc(C)nc(Oc2ccc(OCc3ccccc3)nn2)n1	75*	31	0.7	0.9	0.2
CCCNS(=O)(=O)c1ccc(Oc2ncc(C(F)(F)F)cc2Cl)cc1	87*	67*	0.3	0.9	0.1
Cc1c(C)n(C(=O)CSc2nncn2C)c2ccccc12	42	-115	2.2*	1	0.6
O=C(COC(=O)CCc1ccc(S(=O)(=O)N2CCCCC2)cc1)Nc1ccc2c(c1)OCO2	43	76*	0.2	0.8	0.6
c1coc(CNc2c3c(nc4ncnn24)CCCC3)c1	10	13	0.9	0.8	0.9
CCOC(=O)CC(=O)CSc1nc2c(cc1C#N)CCCCC2	47	66*	0.3	1	0.5
CC(C)=CC1C(C(=O)Nc2ccc(Br)cn2)C1(C)C (configuration not stated)	23	35	0.7	1	0.8

Screens deposited in PubChem by Sanford-Burnham Center for Chemical Genomics.
